The text below walks through data of PubChem BioAssay AID651658 (Broad Institute, 2012).

The whole screen tested about 340,000 compounds, of which about 5,100 (1.5%) were called active. Only a selection was taken, and actives are over-represented in it overall. A number with no mark means an inactive call.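 Rule for the calls: active = mean Tm shift, scaled 0 neutral to 100 positive control, at about 1.3% or above, every replicate too (limit read from the data); inconclusive = no clear call, values can overlap the other calls; inactive = the rest.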

The target in this test is Fibroblast growth factor 22 (Homo sapiens) (UniProt Q9HCT0). As to the kind of experiment: binders of human FGF22 protein, primary screen, FGF22 synaptogenesis inhibitor project, biophysical, thermal shift, single point (AID 651658). The following applies: recombinant FGF22 thermal shift, SYPRO orange fluorescence; at 9.99 µM; active compounds read high; percent of sucrose octasulfate shift, DMSO zero.
Fibroblast growth factor 22 (Homo sapiens), sequence (Q9HCT0 whole entry, looked up): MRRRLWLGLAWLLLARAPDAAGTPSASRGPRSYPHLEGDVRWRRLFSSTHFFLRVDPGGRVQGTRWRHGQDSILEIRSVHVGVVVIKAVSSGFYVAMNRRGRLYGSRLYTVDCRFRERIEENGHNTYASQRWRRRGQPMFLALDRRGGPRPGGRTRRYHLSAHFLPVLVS
Turning to `N#C[C@@H]1[C@H](c2ccc(C#CC3CCCCC3)cc2)[C@@H](CO)N1S(=O)(=O)c1ccccc1`, the activity (Tm shift, normalised) was 0.098%.

As to `Cc1ccc2c(Cl)c(C(=O)Nc3nn[nH]n3)sc2c1`, the activity (Tm shift, normalised) is -0.027%.

On to `COc1ccccc1NC(=O)N1[C@H](C#N)[C@H](c2ccccc2)[C@H]1CO`, for which the activity (Tm shift, normalised) is 1.69% (active).

As to `CN(C)C(=O)C[C@H]1CC[C@@H](NC(=O)C2CC2)[C@@H](CO)O1`, the activity (Tm shift, normalised) was -0.057%.

`CC(C)c1ccc(C2C(C#N)=C(N)Oc3c2oc(CO)cc3=O)cc1` (configuration not stated): the activity (Tm shift, normalised) is -0.049%.

Turning to `CSc1ccc(/C=N/N2CCN(Cc3ccccc3Cl)CC2)cc1`, the activity (Tm shift, normalised) was 43.3% (active).

For the compound `COc1cccc(S(=O)(=O)N2CC3(CCN(C)CC3)c3c(n(C)c4cc(OC)ccc34)[C@H]2CO)c1`, the activity (Tm shift, normalised) is 0.01%.

For `O=S(=O)(c1ccccc1)c1nc(-c2ccccc2F)oc1NCc1cccnc1`, the activity (Tm shift, normalised) is 44.2% (active).

As to `O=C(COC(=O)c1ccc(O)cc1O)NNC(=O)c1cccs1`, the activity (Tm shift, normalised) is 0.153%.

Regarding `Cc1nnc(SC(C(=O)Nc2cc(Cl)cc(Cl)c2)c2ccccc2)[nH]c1=O` (configuration not stated), the activity (Tm shift, normalised) was 1.39% (active).

Regarding `COc1ccc(Cn2c(-c3ccc(Cl)cc3)c[n+]3ccccc23)cc1`, the activity (Tm shift, normalised) is 44% (active).

With `CO[C@@H]1CN(C)C(=O)c2cc(NC(=O)C3CCCC3)ccc2OC[C@@H](C)N(C(=O)Nc2ccc(C(F)(F)F)cc2)C[C@H]1C`, the activity (Tm shift, normalised) is -0.774%.

On to `CCC(=O)N(C)C[C@H]1Oc2ncc(C#CC(C)C)cc2C(=O)N([C@@H](C)CO)C[C@H]1C`, for which the activity (Tm shift, normalised) is 0.017%.

Regarding `CN(C(=O)CSc1nnc(-c2ccc(C(C)(C)C)cc2)n1C)C1CCS(=O)(=O)C1` (configuration not stated), the activity (Tm shift, normalised) was 0.442%.

On to `C[C@@H]1CCCCO[C@@H](CN(C)C(=O)C2CCCCC2)[C@H](C)CN([C@H](C)CO)C(=O)c2cc(NC(=O)c3ccccc3)ccc2O1`, for which the activity (Tm shift, normalised) is -0.449%.

`O=C(CN1C(=O)NC2(CCCCCC2)C1=O)NC1CC1`: the activity (Tm shift, normalised) is -0.266%.

Turning to `O=C(Nc1ccc(C(F)(F)F)cc1)N[C@@H]1CC[C@H](CC(=O)N2CCCCC2)O[C@H]1CO`, the activity (Tm shift, normalised) was -0.164%.

As for `CO[C@H]1CN(C)C(=O)c2cc(NC(=O)Nc3cccc(F)c3)ccc2OC[C@@H](C)N(C)C[C@H]1C`, the activity (Tm shift, normalised) is 0.028%.

`C[C@@H]1CN([C@@H](C)CO)S(=O)(=O)c2ccc(-c3ccc(C#N)cc3)cc2O[C@H]1CN(C)Cc1ccccn1`: the activity (Tm shift, normalised) was -0.176%.

As for `C[C@@H]1CN([C@@H](C)CO)C(=O)c2cc(NC(=O)Nc3ccc4c(c3)OCO4)ccc2O[C@@H](C)CCCCO[C@@H]1CN(C)S(=O)(=O)c1cccs1`, the activity (Tm shift, normalised) is 0.586%.

Consider `O=C(CN(CC1CCCO1)C(=O)CNS(=O)(=O)c1ccc(Cl)cc1)NCc1ccccc1` (configuration not stated), for which the activity (Tm shift, normalised) is -0.087%.

For `CNC(=O)/C(C#N)=C/c1c(F)cccc1Cl`, the activity (Tm shift, normalised) is 0.243%.

Take `COc1cccc(C(=O)n2ccc(-c3cccs3)n2)c1`: the activity (Tm shift, normalised) is -0.099%.

Turning to `CO[C@@H]1CN(C)C(=O)c2ccc(NC(=O)Nc3cc(Cl)cc(Cl)c3)cc2OC[C@H](C)NC[C@H]1C`, the activity (Tm shift, normalised) is -0.905%.

Take `CO[C@H](CN(C)C(=O)c1cnccn1)[C@@H](C)CN([C@@H](C)CO)S(=O)(=O)c1ccccc1`: the activity (Tm shift, normalised) was 0.08%.

For `CCc1ccccc1NC(=O)CN(C)C(=O)c1cc(C2CC2)nn1-c1ccccc1`, the activity (Tm shift, normalised) was 0.146%.

Turning to `O=C(CN1CCOCC1)NC[C@@H]1N[C@@H](CO)[C@@H]1c1ccc(-c2ccccc2)cc1`, the activity (Tm shift, normalised) is 0.456%.

Take `O=C(c1cccnc1)N1C[C@H]2[C@@H](c3ccccc31)[C@@H](CO)N2C(=O)Nc1ccccc1F`: the activity (Tm shift, normalised) is -0.686%.

Turning to `CC(C)c1ccc(S(=O)(=O)NC2CCCC2)cc1`, the activity (Tm shift, normalised) was 0.004%.

As to `NC(=O)c1ccc(NC(=O)COC(=O)c2c3c(nc4ccccc24)/C(=C\c2ccc4c(c2)OCO4)CCC3)cc1`, the activity (Tm shift, normalised) is -0.321%.

As for `COc1ccc(/C=N/NC(=O)c2ccccc2)cc1OS(=O)(=O)c1ccccc1`, the activity (Tm shift, normalised) was 43% (active).

With `O=C(C[C@H]1CC[C@@H](NC(=O)c2ccc(F)cc2)[C@@H](CO)O1)NCc1ccncn1`, the activity (Tm shift, normalised) is -0.132%.

In the case of `CCC1([N+](=O)[O-])COC(c2ccc(C)cc2)OC1` (configuration not stated), the activity (Tm shift, normalised) is 43.3% (active).

As to `O=C(NCC1CCCO1)/C(=C/c1ccc(Cl)cc1)NC(=O)c1ccccc1` (configuration not stated), the activity (Tm shift, normalised) is -0.33%.

On to `Cc1ccc(NC(=O)CN(C)CC(=O)Nc2cccc(F)c2)cc1[N+](=O)[O-]`, for which the activity (Tm shift, normalised) is 43.3% (active).

As to `O=C(N[C@@H]1CC[C@@H](CC(=O)N2CCc3ccccc3C2)O[C@@H]1CO)C1CCOCC1`, the activity (Tm shift, normalised) is -0.035%.

As to `Cc1nonc1C1CCCN1Cc1nc(-c2ccc(F)cc2F)oc1C` (configuration not stated), the activity (Tm shift, normalised) is 43.2% (active).

Consider `CO[C@H]1CC[C@@H]2CCOc3c(C#N)cccc3C(=O)N(C)CCCC(=O)N(C)C[C@@H]1O2`, for which the activity (Tm shift, normalised) was 0.064%.

With `C[C@@H]1CN([C@@H](C)CO)C(=O)c2cc(NS(=O)(=O)c3cn(C)cn3)ccc2O[C@@H]1CN(C)C(=O)NC1CCCCC1`, the activity (Tm shift, normalised) was -0.419%.

Consider `COc1ccccc1-c1ccc2c(c1)O[C@H](CN(C)C(=O)c1cccnc1)[C@H](C)CN([C@@H](C)CO)S2(=O)=O`, for which the activity (Tm shift, normalised) was -0.096%.

Consider `Nc1nonc1-n1nnc(C(=O)N/N=C/c2c[nH]c3ccccc23)c1-c1ccccc1`, for which the activity (Tm shift, normalised) was 0.702%.

On to `Cc1nn(Cc2ccccc2)c(C)c1C(=O)NCCN1C(=O)S/C(=C\c2ccc(F)cc2)C1=O`, for which the activity (Tm shift, normalised) is 0.11%.

Turning to `COc1cccc(-c2ccc([C@@H]3[C@@H](C#N)N(C(=O)c4ccccn4)[C@H]3CO)cc2)c1`, the activity (Tm shift, normalised) is -0.024%.

`O=S(=O)(Oc1ccccc1C(=S)N1CCOCC1)c1ccc(Cl)cc1`: the activity (Tm shift, normalised) is 0%.

For the compound `C[C@H](CO)N1C[C@H](C)[C@H](CN(C)C(=O)Nc2ccc3c(c2)OCO3)Oc2cc(C#Cc3ccncc3)ccc2S1(=O)=O`, the activity (Tm shift, normalised) was -0.273%.

With `O=C(NCCNc1ccc([N+](=O)[O-])cc1)c1cccc2c(Br)cccc12`, the activity (Tm shift, normalised) is 0%.

Turning to `O=C(COC(=O)CCc1c[nH]c2ccccc12)Nc1cccc(Cl)c1`, the activity (Tm shift, normalised) was 0.175%.

As to `CCC(C)(C)NC(=O)C(c1cccc(OC)c1OC)N(CC(C)C)C(=O)CCC(=O)Nc1cc(C)on1` (configuration not stated), the activity (Tm shift, normalised) was 43% (active).

As for `COc1ccc(/C(C)=N/NC(=O)c2ccc3nc[nH]c3c2)cc1`, the activity (Tm shift, normalised) was 0.005%.

For the compound `O=C(c1cnn2ccccc12)N1CCc2ccccc21`, the activity (Tm shift, normalised) was -0.357%.

Consider `O=C(CC(=O)N/N=C\c1ccc(F)cc1)NCCc1ccccc1`, for which the activity (Tm shift, normalised) is 0.292%.

As for `C[C@H](CO)N1C[C@H](C)[C@H](CN(C)C(=O)Nc2ccc(F)cc2)Oc2ncc(-c3cc4ccccc4o3)cc2C1=O`, the activity (Tm shift, normalised) is -0.101%.

Regarding `Cc1cc(C(=O)Nc2ccc3c(c2)C(=O)N(C)[C@H]2CC[C@H](CC(=O)NCC(F)(F)F)O[C@@H]2CO3)no1`, the activity (Tm shift, normalised) is -0.217%.

In the case of `CCCCN1CC(N2CCN(Cc3cccc(C)c3)CC2)CS1(=O)=O` (configuration not stated), the activity (Tm shift, normalised) is 1.92% (active).

For `CCCCCOc1ccc(/C=C/C(=O)NCCc2nc3ccccc3[nH]2)cc1OC`, the activity (Tm shift, normalised) was 0.206%.

For `CCn1c(SCC(=O)N(C)C2CCS(=O)(=O)C2)nnc1-c1cccs1` (configuration not stated), the activity (Tm shift, normalised) was 43.9% (active).

With `COc1cc(C(=O)Nn2c(CC(C)C)nc3ccccc3c2=O)cc(OC)c1OC`, the activity (Tm shift, normalised) was 0.375%.

In the case of `CCOc1ccc(-c2cc(C(=O)N/N=C/c3ccc(O)cc3)c3ccccc3n2)cc1`, the activity (Tm shift, normalised) is 0.307%.

Regarding `O=C1c2ccccc2S(=O)(=O)c2cc(N3CCN(c4ccccn4)CC3)ccc21`, the activity (Tm shift, normalised) was 0.041%.

As for `CN(CC(=O)Nc1cccc(F)c1)C(=O)CC1CCCC1`, the activity (Tm shift, normalised) is 0.042%.

`CN(C)C(=O)C[C@H]1C[C@@H]2c3cc(NC(=O)CC4CC4)ccc3O[C@@H]2[C@@H](CO)O1`: the activity (Tm shift, normalised) is -0.027%.

With `COc1ccc(CN(C)Cc2nc3cc(OC)c(OC)cc3c(=O)[nH]2)c(OC)c1`, the activity (Tm shift, normalised) was 43.6% (active).

Turning to `CC(C)c1cc(C(=O)NC2CCCCCC2)c2ccccc2n1`, the activity (Tm shift, normalised) is -0.159%.

For `O=C(NN=C1CCC(=NNC(=O)c2cccnc2)CC1)c1cccnc1`, the activity (Tm shift, normalised) was -0.314%.

On to `COC(=O)c1ccc(CN2CCN(CCCc3ccccc3)C(CCO)C2)cc1` (configuration not stated), for which the activity (Tm shift, normalised) was 43.7% (active).

On to `CCCCCOc1ccc(CSC2=NCCN2)cc1[N+](=O)[O-]`, for which the activity (Tm shift, normalised) is 43.9% (active).

For the compound `CCc1nnc(NC(=O)c2cccc(S(=O)(=O)N(C)c3ccc(OC)cc3)c2)s1`, the activity (Tm shift, normalised) is 0.249%.
